Assay results taken from PubChem BioAssay (NCI).
Compounds without any hit were thinned out: in the full panel of roughly 83,000, 20% have a hit.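 Single-dose data. Exposure time 48 hours. Values below 10 considered active.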 The source made the active and inactive calls.

Columns and labels:
Assay in all cases: NCI-60 one-dose screen, 48 h (100 = growth as untreated, 0 = no growth, -100 = all killed)
Conditions in all cases: 10 µM unless noted
[1] = tested on: SR leukemia
[2] = tested on: RPMI-8226 leukemia
[3] = tested on: OVCAR-8 ovarian
[4] = tested on: OVCAR-5 ovarian
[5] = tested on: OVCAR-4 ovarian
[6] = tested on: SK-OV-3 ovarian
[7] = tested on: IGROV1 ovarian
[8] = tested on: OVCAR-3 ovarian
[9] = tested on: HS 578T breast
[10] = tested on: NCI/ADR-RES ovarian
[11] = tested on: T-47D breast
[12] = tested on: BT-549 breast
[13] = tested on: MDA-MB-435 melanoma
[14] = tested on: SW-620 colon
[15] = tested on: MCF7 breast
[16] = tested on: HCT-116 colon
[17] = tested on: HCC-2998 colon
[18] = tested on: KM12 colon

Measured: growth

C=C(C)C(=O)O[C@H]1C[C@@]2(C)OC(=CC2=O)[C@H](C)[C@H](O)[C@H]2OC(=O)C(=C)[C@@H]21
inactive: [1] 38.1% | [2] 27.1% | [3] 71.9% | [4] 98.6% | [5] 82.3% | [6] 89.7% | [7] 69.7% | [8] 20.1% | [9] 95.4% | [10] 84.1% | [11] 22.2% | [12] 68.9% | [13] 76.3% | [14] 17.3% | [15] 22.1% | [16] 33.4% | [17] 114% | [18] 84.1%

COc1ccc(/C=C/C(=O)c2nnn(-c3ccc(C(=O)O)cc3)c2C)cc1OC
inactive: [1] 95.4% | [2] 99.4% | [3] 102% | [4] 97.8% | [5] 107% | [6] 112% | [7] 96.1% | [8] 117% | [9] 102% | [10] 106% | [11] 96.8% | [12] 95.7% | [13] 101% | [14] 110% | [15] 86.3% | [16] 91.6% | [17] 106% | [18] 101%

CCN(CC)CCCC(C)NCC(=O)NC(c1ccc2c(c1)OCO2)c1cc(Cl)c2cccnc2c1O (stereo not drawn)
active: [13] 8.56% | [15] 7.35% | [16] 7.29% | [17] -11.4% | [18] 9.46%
inactive: [1] 39.2% | [2] 27.9% | [3] 25.2% | [4] 40.6% | [5] 11.5% | [6] 40.6% | [7] 20.9% | [8] 10.8% | [9] 79.7% | [10] 38.6% | [11] 40.1% | [12] 79% | [14] 24.2%

COc1ccc(/C=C/C(=O)c2nnn(-c3ccc(Br)cc3)c2C)cc1OC
inactive: [1] 52.6% | [2] 10.5% | [3] 82.7% | [4] 94.1% | [5] 71.6% | [6] 90.3% | [7] 69.2% | [8] 52.9% | [9] 92.5% | [10] 59.3% | [11] 66.4% | [12] 63.9% | [13] 61.3% | [14] 51.6% | [15] 12.9% | [17] 83.7% | [18] 66.7%
active: [16] 5.41%

CS(=O)(=O)c1ccc(-c2nn(-c3ccccc3)cc2/C=C/C(=O)c2ccc(Br)cc2)cc1
inactive: [1] 59.6% | [2] 32.8% | [3] 93.6% | [4] 101% | [5] 90.6% | [6] 107% | [7] 95% | [8] 70.3% | [9] 117% | [10] 85.2% | [11] 87.8% | [12] 105% | [13] 95.3% | [14] 86.9% | [15] 50.2% | [16] 73.2% | [17] 105% | [18] 80%

CCCCOc1ccc(S(=O)(=O)N2CCN(c3nccc(N4CCOCC4)n3)CC2)cc1
inactive: [1] 46.3% | [3] 49.5% | [4] 56.2% | [5] 49.4% | [6] 12.8% | [8] 105% | [9] 69.4% | [10] 31.2% | [11] 69% | [12] 13% | [13] 14.5% | [14] 34.8% | [15] 87.5% | [16] 12.6% | [17] 33.8% | [18] 16%
active: [2] 6.35% | [7] 9.51%

COc1ccccc1/C=C/C=N/NC1=NC2C(S1)N(C)C(=O)N2c1ccccc1 (stereo not drawn)
inactive: [1] 16.7% | [2] 18.9% | [3] 24.4% | [4] 33.3% | [5] 56.8% | [6] 62.4% | [7] 19.4% | [9] 25.5% | [10] 10.4% | [11] 77.8% | [12] 10% | [14] 17.7% | [15] 13.4% | [17] 19.9%
active: [8] -27.2% | [13] -20.6% | [16] 3.81% | [18] 7.34%

COC[C@@]1(C)CC[C@]2(C)CC[C@]3(C)C(=CC[C@@H]4[C@@]5(C)CCCNC(C)(C)[C@@H]5CC[C@]43C)C2C1 (stereo partly drawn)
inactive: [2] 21.3% | [3] 88.6% | [4] 80% | [5] 65.6% | [6] 104% | [7] 52.3% | [8] 78.3% | [9] 78.5% | [10] 72.6% | [11] 70.5% | [12] 87.4% | [13] 44.2% | [14] 53.2% | [15] 23.9% | [16] 40.1% | [17] 58.8% | [18] 61.4%
active: [1] 4.07%

CNC(=O)c1c(NC(=O)c2ccc(F)cc2F)sc2c1CCC(=O)C2
inactive: [3] 13.9% | [7] 22.8% | [9] 24.5% | [13] 12.2% | [17] 13.5%
active: [1] 1.58% | [2] -12.3% | [4] 0.937% | [5] -40.6% | [6] -4.66% | [8] 0.976% | [10] 5.72% | [11] -14.2% | [12] 6.83% | [14] 5.05% | [15] 7.35% | [16] 7% | [18] 9.65%

C/C(=N/Nc1nc(N/N=C(/C)c2ccc([N+](=O)[O-])cc2)nc(N2CCOCC2)n1)c1ccc([N+](=O)[O-])cc1
inactive: [1] 113% | [2] 64.7% | [3] 63.6% | [4] 95.5% | [5] 77.6% | [6] 113% | [7] 93.8% | [8] 88.4% | [9] 78.7% | [10] 68.7% | [11] 54.9% | [12] 67.3% | [13] 85% | [14] 95.5% | [15] 74.1% | [16] 70.6% | [17] 96% | [18] 82.2%

O=C(CCCCCCN1CC(=O)N2[C@@H](c3ccc(Cl)c(F)c3)c3[nH]c4ccccc4c3C[C@H]2C1=O)NO
inactive: [1] 45.1% | [2] 59.1% | [3] 66.5% | [4] 87.6% | [5] 84.3% | [6] 81.8% | [7] 64.5% | [8] 83.6% | [9] 98.4% | [10] 101% | [11] 75.6% | [12] 108% | [13] 82.8% | [14] 74.7% | [15] 73.2% | [16] 55.5% | [17] 99.2% | [18] 87.1%

O=c1oc2ccc(-c3ccc(F)cc3F)cc2c(=O)n1-c1ccc(F)c(F)c1
inactive: [1] 27.5% | [4] 12.9% | [7] 15.1% | [14] 12.7% | [17] 14.5%
active: [2] -19.1% | [3] 8.19% | [5] 9.07% | [6] 6.15% | [8] 5.59% | [9] 1.72% | [10] 3.65% | [11] 9.12% | [12] -2.01% | [13] 3.43% | [15] 2.02% | [16] 6.87% | [18] 3.33%

COc1ccc(-c2nnc(SCc3ccc(O)c4ncccc34)n2-c2ccccc2)cc1
inactive: [1] 34.3% | [2] 10.9% | [3] 16.1% | [4] 53.3% | [5] 13.6% | [6] 12.5% | [7] 10% | [9] 22.1% | [11] 18.9% | [12] 19.7% | [13] 14.3% | [14] 12.7% | [17] 31.9% | [18] 15.6%
active: [8] 8.67% | [10] 4.3% | [15] 5.08% | [16] 7.39%

CCC(C)[C@H]1OC(=O)[C@H](C(C)C)N(C)C(=O)[C@@H](C(C)C)OC(=O)[C@H](C(C)C)N(C)C(=O)[C@@H](C(C)CC)OC(=O)[C@H](C(C)C)N(C)C1=O (stereo partly drawn)
inactive: [3] 11.6% | [4] 13.4% | [5] 10.5% | [7] 25.8% | [8] 18.3% | [9] 32.9% | [13] 16.1% | [14] 17.3% | [17] 23.4% | [18] 15.7%
active: [1] 7.44% | [2] -19.5% | [6] -15.3% | [10] 2.47% | [11] 3.65% | [12] 0.725% | [15] 8.27% | [16] 8.58%

O=C(COc1ccc(/C=C2\SC(=O)NC2=O)cc1)Nc1ccc(C(=O)/C=C/c2cc3ccccc3nc2Cl)cc1
inactive: [1] 31.3% | [3] 76.4% | [4] 110% | [5] 42.2% | [6] 108% | [7] 71.4% | [8] 85.5% | [9] 78.8% | [10] 92.6% | [11] 54.7% | [12] 67.7% | [13] 13.6% | [14] 88.7% | [17] 64.6% | [18] 59.5%
active: [2] -25.8% | [15] -4.07% | [16] -57.2%

O=C(CCCCCCN1CC(=O)N2[C@@H](c3cc(F)cc(F)c3)c3[nH]c4ccccc4c3C[C@H]2C1=O)NO
inactive: [1] 26% | [2] 24.2% | [3] 45% | [4] 66.4% | [5] 69.4% | [6] 60.9% | [7] 49.1% | [8] 55.8% | [9] 61.6% | [10] 91.5% | [11] 30.6% | [12] 98.6% | [13] 47.9% | [14] 46.9% | [15] 52% | [16] 27.3% | [17] 82.4% | [18] 69.7%
